Experimental data reported in PubChem BioAssay (NCATS).
“And” between values parts separate entries of the source, which are not always exact repeats. Equal entries are not always repeated. Inconclusive results are not listed. A call without a number means that no potency is given here. The source made the active and inactive calls. Unless noted, the call rests on the fitted dose curve; in most records, active means well fitted curve in the direction sought with a large enough effect; inconclusive means small, poorly fitted or top-dose-only effect, or another doubt; inactive means no such curve, though single readings can be large; an effect the other way counts as inactive or inconclusive. Where a SMILES comes first, the peptide text is derived from it.

Tests used:
[1] = molecular target: Cytochrome P450 1A2 (Homo sapiens) (UniProt P05177); assay: p450-cyp1a2 (AID 410; calls by dose curve; further: potency means the concentration at half of the fitted maximal effect)
Sequence of Cytochrome P450 1A2 (Homo sapiens) (P05177 whole entry, looked up): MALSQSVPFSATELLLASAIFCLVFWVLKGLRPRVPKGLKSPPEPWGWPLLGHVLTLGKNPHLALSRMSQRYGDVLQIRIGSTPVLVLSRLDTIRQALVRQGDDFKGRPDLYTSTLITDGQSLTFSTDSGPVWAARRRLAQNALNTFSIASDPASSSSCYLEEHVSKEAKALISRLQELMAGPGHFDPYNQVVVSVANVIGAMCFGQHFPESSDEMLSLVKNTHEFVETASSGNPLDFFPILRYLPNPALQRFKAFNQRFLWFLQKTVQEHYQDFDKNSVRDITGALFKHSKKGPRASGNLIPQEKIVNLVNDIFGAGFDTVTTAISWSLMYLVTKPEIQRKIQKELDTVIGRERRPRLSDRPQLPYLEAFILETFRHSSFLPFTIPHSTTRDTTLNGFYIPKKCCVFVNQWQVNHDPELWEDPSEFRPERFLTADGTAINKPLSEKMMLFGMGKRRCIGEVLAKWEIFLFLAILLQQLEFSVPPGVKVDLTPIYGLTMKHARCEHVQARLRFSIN
Outline: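 Read-out is luminescence from luciferin produced by CYP1A2 demethylation of Luciferin-ME (100uM, at Km). Detection reagent stopped the 60 min NADPH-dependent reaction; signals were normalized to 57 uM furafylline.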

[2] = molecular target: Glucocorticoid receptor (Homo sapiens) (UniProt P04150); assay: GR-GFP Redistribution (AID 450;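 active means compounds whose dose series gives a full or clear partial fitted curve of increased nuclear translocation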; further: potency means the concentration at half of the fitted maximal effect); conditions: U2OS GR-GFP nuclear translocation, laser cytometry, 2 h
Sequence of Glucocorticoid receptor (Homo sapiens) (P04150 whole entry, looked up, the tested form may be a part): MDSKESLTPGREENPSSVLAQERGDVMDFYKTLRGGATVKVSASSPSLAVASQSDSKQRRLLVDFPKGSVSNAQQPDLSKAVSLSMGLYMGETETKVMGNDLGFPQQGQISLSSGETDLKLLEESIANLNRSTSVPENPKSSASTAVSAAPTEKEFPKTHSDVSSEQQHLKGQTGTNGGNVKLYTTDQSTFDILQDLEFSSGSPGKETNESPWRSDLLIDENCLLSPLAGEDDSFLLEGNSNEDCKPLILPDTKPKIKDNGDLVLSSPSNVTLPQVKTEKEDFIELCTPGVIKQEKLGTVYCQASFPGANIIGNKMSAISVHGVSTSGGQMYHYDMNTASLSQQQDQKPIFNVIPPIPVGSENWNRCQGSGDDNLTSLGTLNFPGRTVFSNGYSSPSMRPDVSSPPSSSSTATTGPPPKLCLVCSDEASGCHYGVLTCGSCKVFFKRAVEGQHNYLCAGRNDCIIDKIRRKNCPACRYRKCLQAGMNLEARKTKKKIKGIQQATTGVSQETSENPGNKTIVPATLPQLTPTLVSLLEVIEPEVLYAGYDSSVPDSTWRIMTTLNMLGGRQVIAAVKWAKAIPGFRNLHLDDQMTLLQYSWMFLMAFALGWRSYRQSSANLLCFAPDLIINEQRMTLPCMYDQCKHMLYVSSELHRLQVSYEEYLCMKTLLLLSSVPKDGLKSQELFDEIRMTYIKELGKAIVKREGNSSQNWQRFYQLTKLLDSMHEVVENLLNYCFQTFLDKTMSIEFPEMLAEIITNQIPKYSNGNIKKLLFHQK

[3] = molecular target: Glucocorticoid receptor (Homo sapiens) (UniProt P04150); assay: GR-EFC Redistribution (AID 451; calls by dose curve; further: potency means the concentration at half of the fitted maximal effect); conditions: CHO-K1 GR-EFC translocation, beta-gal luminescence, 2 h
Outline: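 CHO-K1 cells expressing nuclear EA and GR-ED fragments of b-gal; compounds titrated up to 46 uM final, 2 h at 37 C. GR nuclear translocation read as complemented b-gal luminescence after 1 h RT detection.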

[4] = molecular target: Mitogen-activated protein kinase 10 (Mus musculus) (UniProt Q61831); assay: JNK3 AlphaScreen Assay (AID 530; active means well fitted curve in either direction with a large enough effect, not every such curve was filed as active;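 further: kinase came from lysate of stimulated human HepG2 cells; signal reports phosphorylation of biotinylated GST-cJun 1-79 at Ser73 with 10 µM ATP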)
Outline: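 HepG2 lysate (IL-1b/TNFa pre-activated) + biotin-GST-cJun 1-79 + anti-pSer73 cJun; cpd titration, 15 min RT; ATP 10 uM start; Tris pH 7.6, MgCl2, DTT, vanadate; beads in EDTA buffer; AlphaScreen.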

[5] = molecular target: 3',5'-cyclic-AMP phosphodiesterase 4B (Homo sapiens) (UniProt Q07343); assay: qHTS Assay for Inhibitors of PDE-IV (AID 607; active means well fitted activation curve with a large enough effect in the main read-out, with a control signal flat, not every such curve was filed as active)
Sequence of 3',5'-cyclic-AMP phosphodiesterase 4B (Homo sapiens) (Q07343 whole entry, looked up): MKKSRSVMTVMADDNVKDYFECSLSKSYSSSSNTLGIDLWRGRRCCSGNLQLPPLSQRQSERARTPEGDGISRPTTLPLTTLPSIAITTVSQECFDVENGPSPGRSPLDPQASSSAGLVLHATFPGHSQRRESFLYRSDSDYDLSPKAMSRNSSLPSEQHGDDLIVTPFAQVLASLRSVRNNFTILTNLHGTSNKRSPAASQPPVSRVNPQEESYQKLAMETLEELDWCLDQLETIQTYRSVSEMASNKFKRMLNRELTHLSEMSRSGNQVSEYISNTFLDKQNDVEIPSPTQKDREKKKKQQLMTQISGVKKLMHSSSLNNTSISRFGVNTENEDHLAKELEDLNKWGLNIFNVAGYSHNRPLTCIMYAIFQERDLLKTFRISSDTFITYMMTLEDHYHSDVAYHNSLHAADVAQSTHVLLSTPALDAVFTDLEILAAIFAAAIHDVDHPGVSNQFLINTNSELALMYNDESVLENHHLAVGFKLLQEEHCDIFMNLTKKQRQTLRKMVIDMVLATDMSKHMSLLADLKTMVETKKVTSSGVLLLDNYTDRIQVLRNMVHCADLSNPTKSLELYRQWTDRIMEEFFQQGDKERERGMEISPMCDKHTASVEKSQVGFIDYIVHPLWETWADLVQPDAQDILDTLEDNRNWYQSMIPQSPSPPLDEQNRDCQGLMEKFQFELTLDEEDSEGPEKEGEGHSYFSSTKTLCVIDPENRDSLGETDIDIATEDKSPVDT
Outline: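 HEK293 ACTOne cells with CNG channel (1000/well), endogenous PDE4; membrane potential dye, compounds up to 22.9 uM final. Fluorescence Ex 535/Em 590; RO 20-1724 (100 uM final) as reference.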

[6] = molecular target: Cytochrome P450 3A4 (Homo sapiens) (UniProt P08684); assay: qHTS Assay for Activators of Cytochrome P450 3A4 (AID 885); further: nearly all actives have a fitted effect of over 65% in size
Sequence of Cytochrome P450 3A4 (Homo sapiens) (P08684 whole entry, looked up): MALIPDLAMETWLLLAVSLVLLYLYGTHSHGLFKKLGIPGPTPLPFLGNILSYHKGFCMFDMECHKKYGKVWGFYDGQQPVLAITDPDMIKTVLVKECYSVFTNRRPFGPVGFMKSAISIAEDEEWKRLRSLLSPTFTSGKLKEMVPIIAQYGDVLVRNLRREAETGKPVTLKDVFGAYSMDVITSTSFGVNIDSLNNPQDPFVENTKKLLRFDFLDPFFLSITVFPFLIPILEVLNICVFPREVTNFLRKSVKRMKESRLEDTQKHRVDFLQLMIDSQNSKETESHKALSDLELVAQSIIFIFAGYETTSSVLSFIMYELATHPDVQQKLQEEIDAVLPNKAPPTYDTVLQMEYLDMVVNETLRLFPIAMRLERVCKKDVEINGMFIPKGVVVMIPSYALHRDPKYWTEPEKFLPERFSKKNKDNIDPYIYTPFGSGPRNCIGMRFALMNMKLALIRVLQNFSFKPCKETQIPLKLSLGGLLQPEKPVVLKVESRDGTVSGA
Outline: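 Human CYP3A4 dealkylates Luciferin-PPXE to luciferin, which luciferase detection converts to light. Substrate was at its KM (25uM), buffer 200mM KPO4, reaction 60 min at RT.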

[7] = Confirmation and Secondary Assay for Modulators of Hemoglobin Beta Chain Splicing at IVS2 654 locus (AID 910);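 further: HeLa cells stably carrying EGFP split by mutant beta-globin IVS2-654 intron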
Outline: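 HeLa cells stably expressing EGFP interrupted by β-globin IVS2-654 intron, seeded overnight in Opti-MEM/2% FCS, then treated 2 days at 37 °C. Restored splicing read as total peak GFP intensity per well by laser scanning cytometry (488 nm excitation, 500–520 nm emission); 500 nM antisense PNA as control.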

[8] = Confirmation and Secondary Assay for Modulators of Hemoglobin Beta Chain Splicing at IVS2 705 locus (AID 930);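 further: HeLa cells stably expressing the EGFP-705 splicing reporter; GFP fluorescence per well restored by corrected splicing of the IVS2-705 intron in EGFP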
Outline: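 Assay measures total GFP intensity per well in HeLa EGFP-705 cells after 2 days with compound; mis-splicing normally truncates EGFP, so fluorescence indicates corrected splicing.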

[9] = qHTS Assay for Lipid Storage Modulators (AID 1519; calls by dose curve); conditions: Drosophila S3 cells, BODIPY lipid droplet/cell ratio, laser cytometry, cells loaded with oleic acid
Outline: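 Cells seeded at 5,000 per well were treated with compounds over a concentration series and loaded with oleic acid (400 uM, as added). Lipid droplet fluorescence (488 nm excitation, 500-530 nm channel) was read by laser-scanning cytometry and normalized to 20 uM Triacsin C.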

[10] = molecular target: Ubiquitin carboxyl-terminal hydrolase 1 (Homo sapiens) (UniProt O94782); assay: Inhibitors of USP1/UAF1: Pilot qHTS (AID 504865);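 further: rhodamine fluorescence freed from ubiquitin-rhodamine substrate followed over time; top concentration of the series differs between compounds; nearly all actives have a fitted effect of over 35% in size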
Sequence of Ubiquitin carboxyl-terminal hydrolase 1 (Homo sapiens) (O94782 whole entry, looked up): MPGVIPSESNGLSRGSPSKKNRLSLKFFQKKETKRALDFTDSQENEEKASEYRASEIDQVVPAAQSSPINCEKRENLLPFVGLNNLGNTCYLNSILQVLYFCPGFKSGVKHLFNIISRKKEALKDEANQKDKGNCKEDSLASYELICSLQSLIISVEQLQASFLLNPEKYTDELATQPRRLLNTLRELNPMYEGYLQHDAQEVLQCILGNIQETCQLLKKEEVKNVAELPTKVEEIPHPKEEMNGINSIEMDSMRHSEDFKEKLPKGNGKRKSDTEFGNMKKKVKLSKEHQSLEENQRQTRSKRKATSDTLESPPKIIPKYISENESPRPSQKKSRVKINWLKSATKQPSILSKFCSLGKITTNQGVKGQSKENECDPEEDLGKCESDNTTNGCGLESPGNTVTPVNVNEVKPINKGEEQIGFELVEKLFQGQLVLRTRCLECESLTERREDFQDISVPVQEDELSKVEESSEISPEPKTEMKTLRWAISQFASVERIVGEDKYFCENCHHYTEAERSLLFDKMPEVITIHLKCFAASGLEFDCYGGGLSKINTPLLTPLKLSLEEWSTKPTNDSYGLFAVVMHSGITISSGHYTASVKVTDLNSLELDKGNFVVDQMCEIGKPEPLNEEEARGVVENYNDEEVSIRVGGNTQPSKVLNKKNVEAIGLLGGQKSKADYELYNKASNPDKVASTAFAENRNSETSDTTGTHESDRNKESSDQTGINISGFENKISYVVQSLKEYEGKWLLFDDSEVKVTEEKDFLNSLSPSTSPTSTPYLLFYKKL
Outline: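 Kinetic fluorescence assay: 1nM USP1/UAF1, 15 min compound preincubation, then 150nM Ub-Rho; 480/540 nm.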

[11] = molecular target: DNA dC->dU-editing enzyme APOBEC-3G (Homo sapiens) (UniProt Q9HC16); assay: qHTS for inhibitors of Vif-A3G interactions: Validation (AID 588379)
Sequence of DNA dC->dU-editing enzyme APOBEC-3G (Homo sapiens) (Q9HC16 whole entry, looked up): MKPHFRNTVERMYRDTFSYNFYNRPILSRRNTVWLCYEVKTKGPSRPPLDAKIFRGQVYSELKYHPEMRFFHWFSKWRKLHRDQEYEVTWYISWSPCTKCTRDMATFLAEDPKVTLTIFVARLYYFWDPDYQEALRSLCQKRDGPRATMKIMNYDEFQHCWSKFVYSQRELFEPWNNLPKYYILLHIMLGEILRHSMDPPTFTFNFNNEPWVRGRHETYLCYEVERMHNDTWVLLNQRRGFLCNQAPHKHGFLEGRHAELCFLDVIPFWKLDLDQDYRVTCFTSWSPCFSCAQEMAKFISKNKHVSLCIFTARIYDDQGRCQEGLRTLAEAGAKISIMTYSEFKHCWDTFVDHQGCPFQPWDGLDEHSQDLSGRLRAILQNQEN
Outline: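 Yellow fluorescence (Ex 488, Em 500-530) of Vif-coexpressing HeLa A3G-eYFP cells, scanned by Acumen cytometer, reports blocked A3G degradation. Cells plated at 700/well overnight at 37 deg C before compound addition, then a further overnight compound incubation at 37 deg C.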

[12] = test system: Zika virus NS2B-NS3 protease; assay: Primary screen GU AMC qHTS for Zika virus inhibitors (AID 1347154); further: nearly all actives have a fitted effect of over 70% in size; further: potency means the concentration at half of the fitted maximal effect
Outline: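 Unlinked Zika NS2B hydrophilic domain–NS3 protease complex at 25 nM in 10 mM Tris-HCl pH 8.0, 0.01% Tween 20, with an AMC peptide substrate. Fluorescence change (340/450 nm) over 15 min at room temperature, normalized to controls, fitted to 4-parameter Hill.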

[13] = Counterscreen qHTS for small molecule stabilizers of the endoplasmic reticulum resident proteome: GLuc-NoTag assay (AID 1508627);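 further: SH-SY5Y cells given compound then 100 nM thapsigargin to empty ER calcium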
Outline: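 Counterscreen line: SH-SY5Y-GLuc-NoTag. Seed, 5 h; compound, 19 h; thapsigargin 100 nM, 4 h; 37C/5% CO2. Readout: secreted GLuc luminescence, coelenterazine 0.07x final, no lysis.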

[14] = Cell Viability qHTS for small molecule stabilizers of the endoplasmic reticulum resident proteome (AID 1508629); conditions: cell viability counter-screen, 100 nM thapsigargin for final 4 h;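 further: human SH-SY5Y neuroblastoma cells carrying the GLuc-SERCaMP reporter; compound exposure about 46 h in total before the viability read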
[15] = Primary qHTS for small molecule stabilizers of the endoplasmic reticulum resident proteome: Secreted ER Calcium Modulated Protein (SERCaMP) assay (AID 1508630)
Outline: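 The SH-SY5Y reporter protocol was run at 3 concentrations up to 38.3 uM (primary) or 11 concentrations (follow-up): 16 h compound, 100 nM thapsigargin for 4 h, then extracellular luciferase luminescence.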

[16] = Confirmatory qHTS for small molecule stabilizers of the endoplasmic reticulum resident proteome: Secreted ER Calcium Modulated Protein (SERCaMP) assay (AID 1508628); further: nearly all actives have a fitted effect of over 40% in size
Outline: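 GLuc-SERCaMP-expressing SH-SY5Y cells, pretreated 16 h with compound, are challenged with thapsigargin to empty ER calcium stores; after 4 h, coelenterazine is added directly to the medium and luminescence is imaged.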

NCCOB(c1ccccc1)c1ccccc1
Potency [1]: 15.8 µM (active) | Potency [2]: > 46 µM (inactive) | Potency [3]: > 46 µM (inactive) | Potency [4]: inactive | Potency [5]: inactive | Potency [6]: inactive | outcome [7]: inactive | outcome [8]: inactive | activity change, negative = inhibition ([9]; at 57.5 µM (top of the series)): -7.96% (inactive) and -2.88% (inactive) | max response ([9]; measured here: cell count channel max response): -4.57% and 13.6% | max response ([9]; measured here: lipid channel max response): -11.1% and 11.6% | Potency [10]: inactive | Potency [11]: inactive | Potency [12]: inactive | Potency [13]: inactive | max response [14]: 2.88% (inactive)

CCCCC/C=C/C=C1/C(=O)C=C[C@@H]1C/C=C\CCCC(=O)O
activity change, negative = inhibition [12]: 2.18% [at 6.83 µM] (inactive) | activity change, negative = inhibition [15]: -9.18% [at 3.88 µM] (inactive)

N=C(CC(O)COc1ccccc1-c1ccccc1)N1CCCCC1 (configuration not stated)
Potency [12]: inactive | Potency [16]: inactive

COC(=O)[C@@H](N)CSC/C=C(\C)CC/C=C(\C)CCC=C(C)C
Potency [12]: inactive | Potency [15]: inactive

CC1=C(/C=C/C(C)=C/C=C/C(C)=C/C(=O)O)C(C)(C)CCC1O (configuration not stated)
Potency [12]: inactive | Potency [15]: inactive

Nc1cc(N2CCCCC2)nc(N)[n+]1OS(=O)(=O)[O-]
Potency [12]: inactive | Potency [15]: inactive

OCc1cc2c(cn1)[nH]c1ccccc12
Potency [12]: 26.7 µM (active) | Potency [15]: inactive

Cc1ccccc1N1CCN(S(=O)(=O)CC23CCC(CC2NC(=O)C(N)CCS(C)(=O)=O)C3(C)C)CC1 (configuration not stated)
Potency [12]: inactive | Potency [15]: inactive

COC(=O)/C=C/c1ccc(C(=O)NCC(=O)N[C@@H](CCC(=O)OC)C(=O)N[C@@H](CC(C)C)C(N)=O)cc1
Potency [12]: inactive | Potency [15]: inactive

CCCCC/C=C\C\C=C/C=C/C=C/[C@@H](SC[C@H](N)C(=O)O)[C@@H](O)CCCC(=O)O
activity change, negative = inhibition [12]: 5.9% [at 0.59 µM] (inactive) | activity change, negative = inhibition [15]: -5.61% [at 0.478 µM] (inactive)

Nc1ncnc2c1nc(Br)n2[C@@H]1O[C@H]2COP(=O)(O)O[C@@H]2[C@@H]1O
Potency [12]: inactive | Potency [15]: inactive

N#C/C(=C\c1cc(Cl)cc(Cl)c1)c1cccnc1
Potency [12]: inactive | Potency [15]: inactive

C[C@@H](O)CNC(C)(C)CC(=O)N[C@@H]1CCc2ccccc2N(Cc2ccc(-c3ccccc3-c3nn[nH]n3)cc2)C1=O
Potency [12]: inactive | Potency [15]: inactive

C[C@H](NC(=O)CNC(=O)[C@@H](NC(=O)[C@H](Cc1ccccc1)NC(=O)CNC(=O)CNC(=O)[C@@H](N)Cc1ccccc1)[C@@H](C)O)C(=O)N[C@@H](CCCN=C(N)N)C(=O)N[C@@H](CCCCN)C(=O)N[C@@H](CO)C(=O)N[C@@H](C)C(=O)N[C@@H](CCCN=C(N)N)C(=O)N[C@H](CN)CCCCN (HELM PEPTIDE1{F.G.G.F.T.G.A.R.K.S.A.R.[NCCCC[C@@H](CN)N[*:1]]}$$$$V2.0)
activity change, negative = inhibition [12]: 1.78% [at 6.83 µM] (inactive) | activity change, negative = inhibition [15]: -10.3% [at 3.88 µM] (inactive)

COC(=O)[C@H](Cc1ccc(C#Cc2ccccc2)cc1)NC(=O)C[C@H]1CCCN(C(=N)N)C1
Potency [12]: inactive | Potency [15]: inactive

CCCC(=O)Nc1nc2c(ncn2[C@@H]2O[C@H]3COP(=O)(O)O[C@@H]3[C@@H]2OC(=O)CCC)c(=O)[nH]1
Potency [12]: inactive | Potency [15]: inactive

CC(C)[C@H]1c2ccc(F)cc2CC[C@@]1(CCN(C)CCCc1nc2ccccc2[nH]1)OC(=O)C1CC1
Potency [12]: inactive | Potency [15]: inactive

O=C(O)[C@H]1CCCN1
Potency [12]: inactive | Potency [15]: inactive

Nc1ncnc2c1ncn2[C@@H]1O[C@H](C(=O)NC2CC2)[C@@H](O)[C@H]1O
Potency [12]: inactive | Potency [15]: inactive
